Dicer inh – inhibitors of human Dicer processing of pre-microRNA. Q9UPY3. cat-ELCCA pre-miR-21 Dicer processing, chemiluminescence; stronger effect = higher value. z-score at 25 µM. hit rate 6% among 47,000. AID 1347074; in the data active = z-score above about 3, passing the limit was not always enough;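 note: plate controls were vehicle for no effect and no enzyme for full effect; higher signal means more uncleaved substrate so more Dicer inhibition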
An asterisk follows results filed as active. The full list was thinned out, with hits kept by preference.

Results for CC1=C(C#N)C(c2cc3c(cc2Br)OCO3)C2=C(CC(c3ccc(Cl)cc3)CC2=O)N1 (stereo not drawn) ?
Dicer inh: 0.09

Results for CC(=O)Nc1ccc(N2C(=O)CC(Nc3ccc(N4CCOCC4)cc3)C2=O)cc1 (stereo not drawn) ?
Dicer inh: -1.3

How did Cc1c(S(=O)(=O)c2ccc(Cl)cc2)csc1S(=O)(=O)N1CCCCC1 do in these assays?
Dicer inh: 2.1

How did CC[n+]1c(/C=C/Nc2ccccc2)sc2c(C)c(C)sc21 do in these assays?
Dicer inh: 2.4

What do the screens show for `CC(C)(C)C(=O)NC(=S)Nc1cccc(C(F)(F)F)c1`?
Dicer inh: -0.2

What do the screens show for `COc1ccc2nc(C3C(=O)c4ccccc4C3=O)cc(Cl)c2c1`?
Dicer inh: 6.5*

How did C#CC1(NC(=S)NC2CC(C)CC(C)(C)C2)CCCCC1 (stereo not drawn) do in these assays?
Dicer inh: -1.9

What do the screens show for `S=C(NCc1csc2ccccc12)NCC1CC1`?
Dicer inh: 4*

What do the screens show for `Cc1onc(-c2c(Cl)cccc2Cl)c1CSC(=S)N(C)C`?
Dicer inh: 6.6*

Results for Cc1cc(Oc2ccc(C(F)(F)F)cc2[N+](=O)[O-])c2cccc(Cl)c2n1 ?
Dicer inh: -0.62

What do the screens show for `COc1cccc(=O)c2c(C)n(-c3ccc(C(=O)O)cc3)c(C)c12`?
Dicer inh: 2.1

What do the screens show for `O=c1oc2c(-c3ccccc3Cl)cc(O)cc2s1`?
Dicer inh: 3.6*

How did CCC(C)OC(=O)C(C)Oc1ccc2c(=O)c(Oc3cccc(C)c3)coc2c1 (stereo not drawn) do in these assays?
Dicer inh: -1.1

How did CC1=CC(C)(C)N(C(=O)NC2CCCCC2)c2ccccc21 do in these assays?
Dicer inh: 0.52

Results for CCOc1ccc(S(=O)(=O)N2CCCCC2)cc1-c1nc2c(C(C)(C)C)nn(C)c2c(=O)[nH]1 ?
Dicer inh: 0.62

What do the screens show for `CCOC(=O)C1=C(C)Nc2nc3ccccc3n2C1c1ccccc1C` (stereo not drawn)?
Dicer inh: 0.04

Results for CCOC(=O)c1c(N=Cc2ccccc2[N+](=O)[O-])n[nH]c1C ?
Dicer inh: 3.7*

How did O=C(Nc1ccc2ccccc2n1)Nc1ccccc1F do in these assays?
Dicer inh: -2.5

What do the screens show for `CCOC(=O)c1cc(NC(=O)c2cc3ccccc3oc2=O)sc1CC`?
Dicer inh: -0.75

Results for O=C(C1c2ccccc2Oc2ccccc21)N1CCCC1 ?
Dicer inh: 4*

What do the screens show for `COCCN1C(=O)C(=O)/C(=C(\O)c2ccc(OC)cc2)C12C(=O)N(C)c1ccccc12` (stereo not drawn)?
Dicer inh: -0.25

How did CSc1nc(N)n(-c2ncccc2C(F)(F)F)n1 do in these assays?
Dicer inh: 2.5

What do the screens show for `CCOC(=O)C1=C(C)N=C2SCC(=O)N2C1c1ccc(OC)c(OCC)c1` (stereo not drawn)?
Dicer inh: -1.8

What do the screens show for `COCCOC(=O)c1c(C)oc2ccc(OCC(=O)c3ccc(Br)cc3)cc12`?
Dicer inh: -0.46

What do the screens show for `COc1ccccc1C1Nc2ccccc2NC2=C1C(=O)CC(c1ccccc1)C2` (stereo not drawn)?
Dicer inh: 1.7

What do the screens show for `O=C1CC2(CCCc3ccccc32)C(=O)N1CN1CCOCC1` (stereo not drawn)?
Dicer inh: 1.8

How did Cc1c(/C=C/c2ccnc(SCc3cccc(Cl)c3)n2)sc2ccccc12 do in these assays?
Dicer inh: 0.01

What do the screens show for `Cc1onc(-c2ccccc2)c1CSc1n[nH]c(=O)n1Cc1ccco1`?
Dicer inh: -1.5

What do the screens show for `COc1cccc(OC)c1COC(=O)Nc1c(-c2ccccc2Cl)noc1C`?
Dicer inh: -1.5

How did c1ccc(Nc2nc(-c3cccs3)cs2)cc1 do in these assays?
Dicer inh: -1.4

How did FC(F)(F)c1cnc(CSc2ccc(Cl)cc2)c(Cl)c1 do in these assays?
Dicer inh: -0.5

Results for O=[N+]([O-])c1ccc(/C=C/C2Oc3ccccc3C3CC(c4cccs4)=NN23)o1 (stereo not drawn) ?
Dicer inh: 6.5*

How did CC1=C(C(=O)OCC2CCCO2)C(c2cccc(Oc3ccccc3)c2)C2=C(CCCC2=O)N1 (stereo not drawn) do in these assays?
Dicer inh: 1.1

What do the screens show for `CCn1cc(C(=O)NNC(C)=O)c(=O)c2cc(C(F)(F)F)ccc21`?
Dicer inh: 0.8

How did Cc1ccc(CN2C(=O)C3C(c4ccc(Cl)cc4)OC4(C(=O)c5ccccc5C4=O)C3C2=O)cc1 (stereo not drawn) do in these assays?
Dicer inh: -0.37

Results for CC1=C(C(=O)Nc2nc3ccccc3s2)C(c2cccc(Br)c2)C2=C(CCCC2=O)N1 (stereo not drawn) ?
Dicer inh: 3.2*

Results for O=S(=O)(CCN(Cc1cccs1)C(=S)Nc1cccc(F)c1)c1ccc(Cl)cc1 ?
Dicer inh: -1.9

How did CCCn1c(NCc2ccncc2)nc2ccccc21 do in these assays?
Dicer inh: 1.3

What do the screens show for `COc1ccc(Sc2ccccc2C(=O)O)c(C(=O)O)c1`?
Dicer inh: -0.72

How did Cc1cc(C)c2c(=O)c(/C=C3/SC(=S)N(c4cccc(Cl)c4)C3=O)coc2c1 do in these assays?
Dicer inh: -1.8

Results for CCOc1ccc(/C(O)=C2/C(=O)C(=O)N(CCOC)C23C(=O)N(C)c2ccccc23)cc1 (stereo not drawn) ?
Dicer inh: 4.1*

Bioassay records deposited in PubChem by Center for Chemical Genomics, University of Michigan.
